Source: PubChem
tim23-1 inh – growth inhibitors of tim23-1 mutant yeast, primary screen, luminescence, uHTS | S. cerevisiae tim23-1 growth, BacTiter-Glo luminescence, 24 h | inhibition, % at 20 µM | 330,000 tested, 1.3% active | AID 463212, 2010;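 active = growth inhibition of the mutant yeast at or above 50%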;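 also: temperature-sensitive mutant grown at 25 °C; plate controls were DMSO-treated mutant yeast for no effect and medium wells lacking yeast for full effect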
PfHsp90 set2 – growth inhibition of PfHsp90-expressing yeast, primary screen, antimalarial PfHsp90 inhibitor project, S. cerevisiae, BacTiter-Glo luminescence, single point, set 2; BacTiter-Glo ATP, 48 h; yeast lacking PDR1 and PDR3 efflux regulators; inhibition, % at 9.4 µM; 310,000 tested, 0.32% active; AID 504621, 2011;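 active = every replicate shows inhibition above about 80%, whatever the replicate mean, limit read from the data; inconclusive = mean inhibition reaches the set limit but some replicate falls short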;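 also: 0% = DMSO neutral controls and 100% = 20 µM radicicol positive controls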
SKKanGAS inh – S. pyogenes SKKanGAS growth inhibitors in kanamycin, primary screen, streptokinase expression inhibitor project, SKKanGAS strain, BacTiter-Glo luminescence; 6 h; inhibition, % at 7.5 µM; 300,000 tested, 1.3% active;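 active = mean replicate score, as percent of positive control median, at least 50; inconclusive = mean below 50 but one replicate at or above 50; inactive = mean and every replicate below 50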;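 also: strain carries kanamycin resistance gene driven by streptokinase promoter and grows in 40 µg/ml kanamycin; loss of luminescence reflects streptokinase promoter inhibition or plain growth inhibition; 0% = median of DMSO wells and 100% = positive control at its reference dose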
TIM10 inh – growth inhibitors of isogenic TIM10 control yeast, primary screen, counter-screen for tim10-1 yeast inhibitor project, luminescence, uHTS. S. cerevisiae TIM10 strain growth, BacTiter-Glo luminescence, 24 h. AID 463195, 2010. inhibition, % at 10 µM. 330,000 tested, 1.4% active;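 active = inhibition of 40% or more at the single tested concentration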;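 also: wild-type TIM10 isogenic control strain grown at permissive 25 °C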
NLRP3 yeast inh – NALP3 inflammasome inhibitors in reconstituted yeast, primary screen, luminescence, uHTS | inhibition, % at 10 µM | Yeast reconstituted NLRP3/ASC/caspase-1, beta-gal luminescence, 24 h | 330,000 tested, 0.39% active;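 active = inhibition of 50% or more; inactive = inhibition below 50%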;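 also: plate controls were induced DMSO wells for no effect and uninduced yeast grown without galactose for full effect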
tim10-1 inh – growth inhibitors of tim10-1 mutant yeast, primary screen, luminescence, uHTS. S. cerevisiae tim10-1 ts strain growth, BacTiter-Glo, 24 h. inhibition, % at 20 µM. 330,000 tested, 2.2% active;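 active = inhibition of at least 40%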;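 also: mutant grown at 25 °C; 0% = DMSO wells with yeast and 100% = wells holding no yeast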
tim10-1 conf – growth inhibitors of tim10-1 mutant yeast, confirmation, single concentration, luminescence, S. cerevisiae | shares compounds with tim10-1 inh | S. cerevisiae tim10-1 ts strain growth, BacTiter-Glo, 24 h | inhibition, % at 20 µM | 7,400 tested, 56% active;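 active = inhibition of yeast growth at or above a set limit in either of two repeat tests at 20 µM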;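 also: tim10-1 mutant grown at permissive 25 °C to find synthetic lethal compounds; 0% = DMSO yeast wells and 100% = medium wells without yeast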
tim10 confirm – growth inhibitors of wild-type TIM10 yeast, confirmation, counter-screen for tim10-1 synthetic lethality project, single concentration, luminescence, S. cerevisiae; shares compounds with TIM10 inh; S. cerevisiae tim10 strain growth, BacTiter-Glo luminescence, 24 h; inhibition, % at 10 µM; 4,600 tested, 63% active;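 active = inhibition of yeast growth at or above a set limit in either of two replicates at 10 µM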;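 also: this counterscreen used the strain with wild-type TIM10; 0% = yeast with DMSO and 100% = medium wells lacking yeast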
tim23-1 confirm – tim23-1 mutant yeast growth inhibitors, confirmation, luminescence, single concentration; shares compounds with tim23-1 inh; S. cerevisiae tim23-1 growth, BacTiter-Glo luminescence, 24 h; inhibition, % at 20 µM; 4,400 tested, 83% active;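 active = inhibition above about 39% in either of two replicate wells at 20 µM, limit read from the data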;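 also: temperature-sensitive tim23-1 mutant grown at 25 °C; 0% = DMSO wells with yeast and 100% = medium wells without yeast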
Starred values were filed as active, the others as inactive. A selection: hits, their analogues and other compounds. The true share with any hit is near 4.6%.

For Cc1ccc(-c2cc(-c3ccc(F)cc3)n[nH]2)c(O)c1 the results were tim23-1 inh 61*, PfHsp90 set2 -12, SKKanGAS inh 38, TIM10 inh 23, NLRP3 yeast inh 25, tim10-1 inh 41*, tim10-1 conf 46* and tim23-1 confirm 51*.
CN(C)CCC(=O)N1c2ccccc2Sc2ccc(C(F)(F)F)cc21 was read as tim23-1 inh 26, PfHsp90 set2 -3, SKKanGAS inh 0, TIM10 inh 16, NLRP3 yeast inh 25 and tim10-1 inh 22.
O=C(COc1ccc2ccc(=O)oc2c1)NCCCN1CCCC1=O was read as tim23-1 inh 5, PfHsp90 set2 -11, SKKanGAS inh -7, TIM10 inh -1, NLRP3 yeast inh 8 and tim10-1 inh 8.
For CCOC(=O)COn1c(=O)c(-c2ccc(F)cc2)[n+]([O-])c2ccccc21 the results were tim23-1 inh 0, PfHsp90 set2 1, SKKanGAS inh -3, TIM10 inh -11, NLRP3 yeast inh 12 and tim10-1 inh 22.
CCCNC(=O)CN1CCN(S(=O)(=O)c2ccc(Br)s2)CC1 was read as tim23-1 inh 28, PfHsp90 set2 -16, TIM10 inh 1, NLRP3 yeast inh 9 and tim10-1 inh 5.
`CC(=O)N1CC23C=CC(CC2CC12CCCCCC2)O3` (stereo not given) gave tim23-1 inh 13, PfHsp90 set2 -9, SKKanGAS inh 4, TIM10 inh 1, NLRP3 yeast inh 23 and tim10-1 inh 6.
`CCn1c(/C=C2/C(=O)N(C)c3ccccc32)nc2ccccc2c1=O` gave tim23-1 inh 54*, SKKanGAS inh -3, TIM10 inh 37, NLRP3 yeast inh 24, tim10-1 inh 50*, tim10-1 conf 32* and tim23-1 confirm 58*.
`O=S(=O)(c1ccccc1)c1ncc(C(F)(F)F)cc1Cl` gave tim23-1 inh 53*, PfHsp90 set2 -10, SKKanGAS inh -5, TIM10 inh 23, NLRP3 yeast inh 46, tim10-1 inh 46*, tim10-1 conf 22 and tim23-1 confirm 51*.
For Nc1ccccc1C#Cc1ccc2[nH]ccc2c1 the results were tim23-1 inh 63*, PfHsp90 set2 0, SKKanGAS inh 4, TIM10 inh 25, NLRP3 yeast inh 25, tim10-1 inh 44*, tim10-1 conf 7 and tim23-1 confirm 53*.
`CN(CC12CC3CC(CC(C3)C1)C2)C(=O)c1ccco1` gave tim23-1 inh 42, PfHsp90 set2 -32, SKKanGAS inh 1, TIM10 inh 17, NLRP3 yeast inh 26 and tim10-1 inh 15.
For COc1cc2c(cc1OC)C(c1ccc(-c3ccc(Cl)c(Cl)c3)o1)=NCC2 the results were tim23-1 inh 57*, PfHsp90 set2 -3, SKKanGAS inh 26, TIM10 inh 37, NLRP3 yeast inh 28, tim10-1 inh 56*, tim10-1 conf 44* and tim23-1 confirm 54*.
Screening COc1ccc(S(=O)(=O)N2CCC(C(=O)c3ccc4c(c3)OCCO4)CC2)cc1 returned tim23-1 inh 59*, PfHsp90 set2 1, SKKanGAS inh -4, TIM10 inh 60*, NLRP3 yeast inh 42, tim10-1 inh 55*, tim10-1 conf 55*, tim10 confirm 55* and tim23-1 confirm 55*.
Cc1cc(C(=O)Nc2ccc(Cl)cc2)n(-c2ccccc2)n1 was read as tim23-1 inh 22, PfHsp90 set2 -6, SKKanGAS inh -2, TIM10 inh 11, NLRP3 yeast inh 27 and tim10-1 inh 28.
`CN1CCN(CCC(=O)N2c3ccccc3Sc3ccc(C(F)(F)F)cc32)CC1` gave tim23-1 inh -6, PfHsp90 set2 -7, SKKanGAS inh -5, TIM10 inh -2, NLRP3 yeast inh 13 and tim10-1 inh 5.
CCN(CC)CCN(C(=O)c1ccc2c(c1)CCCC2)c1nc2cc(OC)c(OC)cc2s1 was read as tim23-1 inh 66*, PfHsp90 set2 -20, SKKanGAS inh -4, TIM10 inh 49*, NLRP3 yeast inh 28, tim10-1 inh 61*, tim10-1 conf 40*, tim10 confirm 46* and tim23-1 confirm 61*.
`O=S(=O)(NC12CC3CC(CC(C3)C1)C2)c1ccc(F)cc1` gave tim23-1 inh 55*, PfHsp90 set2 0, SKKanGAS inh 0, TIM10 inh 12, NLRP3 yeast inh 32, tim10-1 inh 48*, tim10-1 conf 30* and tim23-1 confirm 49*.
`COc1ccc(C(=O)/C=C2/C(=O)Nc3ccccc32)cc1` gave tim23-1 inh 88*, PfHsp90 set2 11, SKKanGAS inh 2, TIM10 inh 91*, NLRP3 yeast inh 38, tim10-1 inh 84*, tim10-1 conf 88*, tim10 confirm 80* and tim23-1 confirm 85*.
For Cc1ccc(N=C(NOC(=O)c2ccccc2)c2nonc2N)c(C)c1 the results were tim23-1 inh 57*, PfHsp90 set2 15, SKKanGAS inh 7, TIM10 inh 49*, NLRP3 yeast inh 12, tim10-1 inh 46*, tim10-1 conf 49*, tim10 confirm 40* and tim23-1 confirm 41*.
Screening COc1ccc(CN2C(=O)[C@H]3Cc4c([nH]c5ccccc45)C(C)(C)N3C2=O)cc1 returned tim23-1 inh 51*, PfHsp90 set2 -14, SKKanGAS inh 27, TIM10 inh 41*, NLRP3 yeast inh 7, tim10-1 inh 49*, tim10-1 conf 39*, tim10 confirm 37* and tim23-1 confirm 47*.
Screening O=C(NC1CC1)c1ccc2c(c1)C1C3CCC(C3)C1C(c1ccccc1)N2 (stereo not given) returned tim23-1 inh 62*, PfHsp90 set2 -5, SKKanGAS inh 6, TIM10 inh 41*, NLRP3 yeast inh -2, tim10-1 inh 50*, tim10-1 conf 42*, tim10 confirm 0 and tim23-1 confirm 54*.
